Compound activity (PubChem)
Most compounds without a hit are left out; they make up all but 3.5% or so of the library.
MITF primary = blocks human microphthalmia-associated transcription factor; inhibition, % at 2.6 µM; AID 1259374; AlphaScreen MITF homodimerization, bead proximity signal; O75030; 650,000 compounds, 0.91% hits; in the data active means inhibition above about 50%;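 further: 0% = vehicle wells with protein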
Target sequence (O75030 whole entry, looked up): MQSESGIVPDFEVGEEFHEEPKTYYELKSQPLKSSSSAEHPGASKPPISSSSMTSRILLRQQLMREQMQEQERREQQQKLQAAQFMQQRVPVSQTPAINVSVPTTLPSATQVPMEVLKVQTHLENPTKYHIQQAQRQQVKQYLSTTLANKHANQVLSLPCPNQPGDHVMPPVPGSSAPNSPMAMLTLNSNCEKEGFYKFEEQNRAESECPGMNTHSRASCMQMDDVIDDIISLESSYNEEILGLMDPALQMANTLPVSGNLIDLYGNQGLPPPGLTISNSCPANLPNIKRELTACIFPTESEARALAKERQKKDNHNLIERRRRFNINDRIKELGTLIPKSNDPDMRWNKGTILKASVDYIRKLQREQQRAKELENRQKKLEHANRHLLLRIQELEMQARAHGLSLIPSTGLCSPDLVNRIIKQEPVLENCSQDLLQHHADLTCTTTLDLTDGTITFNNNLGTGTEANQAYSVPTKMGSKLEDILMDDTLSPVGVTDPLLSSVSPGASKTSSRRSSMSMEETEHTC
TEAD-YAP block = TEAD-YAP interaction inhibition; HEK-TIYL cells, TEAD-Gal4/YAP UAS-luciferase luminescence; inhibition, % at 9.12 µM; 640,000 compounds, 1.4% hits; in the data active means inhibition above about 32%;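 further: 0% = median of test compound wells and 100% = reference inhibitor wells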
FBW7 act = activators of human E3 ligase FBW7; Q969H0; AlphaScreen FBW7–phospho-cyclin E peptide binding, activator screen; normalized activity (activation), % at 26.1 µM; 650,000 compounds, 0.13% hits; in the data active means normalized activity above about 1.9%;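 further: purified mutant Fbw7 with reduced substrate affinity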
GPR151 activ = activators of human GPR151; PathHunter beta-arrestin GPR151 cells, luminescence; activation, % at 11.2 µM; 650,000 compounds, 1% hits; AID 1508602; in the data active means activation above about 4.9%;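 further: 0% = median of compound wells and 100% = cells with positive control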
MITF confirm = human MITF inhibition, confirmation | shares compounds with MITF primary | AlphaScreen MITF homodimerization, biotin/His-MITF beads | inhibition, % at 2.6 µM | 4,700 compounds, 16% hits | AID 1259372;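 active means inhibition above a cutoff derived from the DMSO control wells, cut at about 28% in these data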;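 further: 0% = MITF dimer wells with DMSO only; inhibitors lower the bead chemiluminescence by keeping MITF from dimerizing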
AlphaScreen DR = optically interferes with AlphaScreen signal in dose response; shares compounds with MITF primary; AlphaScreen optical interference counterscreen, cell-free; IC50, µM; 480 compounds, 6% hits; AID 1259373; call rule not given here
AS interf ctr = AlphaScreen optical interference, counter-screen | shares compounds with MITF primary | LysRS AlphaScreen counterscreen, signal interference, triplicate | inhibition, % at 2.6 µM | 4,700 compounds, 7.6% hits | AID 1259376;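 active means inhibition above a cutoff derived from the DMSO control wells, cut at about 30% in these data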
* = called active by the depositor; nt = no result given.

SMILES | MITF primary | TEAD-YAP block | FBW7 act | GPR151 activ | MITF confirm | AS interf ctr | others
CC(C)NC(=O)c1cccc2nc3ccccc3nc12 | 9 | 13 | 0 | 1 | nt | nt
O=C(O)c1ccccc1-c1ccc(/C=C/[N+](=O)[O-])o1 | 81* | 2 | -1 | 1 | 73* | -7 | AlphaScreen DR=>6.5
CC1CN(Cc2cccc(Cl)c2)CC(C)O1 (stereo unspecified) | 64* | 1 | 0 | -1 | 0 | 4
CCCNC(=O)c1cnc(Nc2cnccn2)s1 | 55* | -12 | 0 | -2 | 3 | 8
Cn1c(=O)cc(OCC(=O)N2CCCCC2)c2ccccc21 | -10 | -9 | 0 | -1 | nt | nt
O=C1CCC(CCNCc2ccc(F)cc2)N1CC1(c2ccccc2)CCOCC1 (stereo unspecified) | 51* | 0 | 0 | -1 | -3 | 2
C=CCSc1nc(-c2ccccc2)cc(-c2ccc(Br)cc2)c1C#N | 2 | 4 | 0 | 1 | nt | nt
COc1cccc(N2CCN(CC(O)COCC3=CCC4CC3C4(C)C)CC2)c1 (stereo unspecified) | 73* | 6 | 0 | 0 | 2 | -1
C=CCc1cc(OC)ccc1OCCCCN1CCN(C)CC1 | 76* | -3 | 0 | -1 | -13 | 0
CCN(CC(=O)Nc1ccc2c(c1)OCCO2)CC(=O)Nc1ccccc1C(F)(F)F | 89* | 2 | 0 | 0 | 14 | 15
CCOc1cc(/C=C2\SC(=S)N(CCOC)C2=O)ccc1O | 17 | 5 | 1 | 0 | nt | nt
CCOc1ccccc1CN1CCCC(C(=O)N2CCCCCC2)C1 (stereo unspecified) | 70* | 27 | 0 | -1 | 16 | 18
Cc1ccccc1CN1CCN(S(=O)(=O)c2ccc([N+](=O)[O-])cc2)CC1 | 71* | 4 | 0 | -1 | 25 | 23
CCOC(=O)C1=C(c2ccccc2)N=c2s/c(=C\c3cccs3)c(=O)n2C1c1c(OC)ccc2ccccc12 (stereo unspecified) | 55* | -10 | 0 | -1 | -9 | -7
CC(=O)c1sc2nc(-c3cccs3)ccc2c1N | 51* | -28 | 0 | -1 | 10 | 12
O=C1CN(C(=O)COC(=O)c2c3c(nc4ccccc24)CCC3)c2ccccc2N1 | 72* | -1 | 0 | 2 | 19 | 15
CCOc1ccc(CN(CCc2ccc3c(c2)OCO3)Cc2cccnc2)cc1 | 60* | 4 | 0 | 1 | -4 | -4
CCOC(=O)C1CCN(Cc2cn[nH]c2-c2ccccc2)CC1 | 55* | -2 | 0 | -1 | -14 | 11
CCOc1ccc(CN2CCCC(C(=O)N3CCCC3)C2)cc1 (stereo unspecified) | 68* | 0 | 0 | -1 | 4 | 15
C[C@H]1NC(=O)[C@@H]2C[C@H](NC(=O)NC3CCCCC3)CN2C1=O | 9 | 0 | 0 | 1 | nt | nt
CC(C)NC(=O)C1CCN(Cc2cccc(OCc3ccccc3)c2)CC1 | 57* | 5 | 1 | 0 | -10 | -6
CCOc1ccc2nc(SCC(=O)Nc3nonc3C)c(C#N)cc2c1 | 5 | -2 | 0 | -1 | nt | nt
Cc1cccc(C)c1N1CCN(C(=O)c2cc3cc(Br)ccc3oc2=O)CC1 | 88* | 6 | 0 | 2 | -15 | -1
C=CCc1ccccc1OCCCCN1CCN(C)CC1 | 57* | -4 | 0 | 0 | -7 | -4
CCn1cnc2sc(C(=O)NCc3cccnc3)c(C)c2c1=O | 4 | -9 | 0 | 1 | nt | nt
SMILES | MITF primary | TEAD-YAP block | FBW7 act | GPR151 activ | MITF confirm | AS interf ctr | others
O=C1N(CN2CCCCC2)c2ccccc2C12OCC(Br)([N+](=O)[O-])CO2 (stereo unspecified) | -1 | 1 | 0 | 2 | nt | nt
COc1ccccc1C(=O)Nc1ccccc1-c1nnn(CC(N)=O)n1 | 93* | -2 | 0 | 2 | 13 | 12
O=C(Nc1ccc(Cl)cc1)c1cnc2ccccn12 | 17 | -23 | 0 | -1 | nt | nt
Brc1ccc(-c2csc(N3CCN(C(c4ccccc4)c4ccccc4)CC3)n2)cc1 | -3 | 1 | 0 | 2 | nt | nt
CCC(CC)C(=O)Nc1nnc(SCC(=O)NC2CCCC2)s1 | 61* | 3 | 0 | 0 | 1 | 11
O=S1(=O)CCN=C2SC=NN21 | -11 | -5 | 0 | 1 | nt | nt
CN1CCN(CCOc2cccc([N+](=O)[O-])c2)CC1 | 3 | 8 | 0 | 0 | nt | nt
Cc1ccc(NC(=O)CSc2ncn[nH]2)cc1 | 6 | 17 | 0 | -2 | nt | nt
N#CCNC(=O)c1ccc(C(=O)NCC#N)cc1 | 42 | 9 | -1 | 1 | nt | nt
COc1ccc(-c2ncc(C)c(Nc3ccccc3)n2)cc1 | 0 | 7 | 0 | -1 | nt | nt
COc1ccc(C)cc1NC(=O)CNCc1ccco1 | 53* | 6 | 0 | -1 | 7 | 9
O=[N+]([O-])c1ccc(CNC2CCCC2)cc1 | 12 | -11 | 0 | 0 | nt | nt
O=C(Nc1ccc(-c2ncn[nH]2)cc1)c1cc(-c2ccccc2)n[nH]1 | 9 | 7 | 0 | 0 | nt | nt
COc1ccc(/C=N/NC(=O)c2cc(-c3cccn3C)n[nH]2)cc1OC | 78* | 6 | 2.1* | -1 | -6 | 17
Cc1ccc(-n2c(=O)[nH]c3c(C(N)=O)nc(-c4cccs4)nc32)cc1 | 3 | -4 | 0 | -1 | nt | nt
COCCn1c(SCc2ccc(F)cc2)nc2c([nH]c3ccccc32)c1=O | 5 | -8 | 0 | 1 | nt | nt
CCN1CCCc2cc(CCNC(=O)Nc3ccccc3)ccc21 | 14 | -9 | 0 | 2 | nt | nt
O=c1cc(C(F)(F)F)[nH]c(=O)n1-c1cccc(Cl)c1 | 3 | 9 | 0 | 0 | nt | nt
c1ccc(Nc2cc(Nc3ccc(N4CCOCC4)cc3)ncn2)cc1 | 24 | -16 | 0 | 1 | nt | nt
COc1ccc(C(=O)N2CCN(Cc3ccc(C(F)(F)F)cc3)CC2)cc1OC | 51* | 49* | 0 | 0 | 7 | 12
O=C(CSc1nc2ccc(NC(=O)c3ccccc3Cl)cc2s1)Nc1ccccc1 | -2 | -41 | 0 | 0 | nt | nt
Cc1cc(C(C)(C)C)ccc1OCCn1ccnc1 | 70* | 1 | 0 | -2 | 4 | 15
COC(=O)CSc1nc(C)c(C(=O)Nc2ccccc2)c(-c2ccc(OC)c(OC)c2)c1C#N | 7 | 7 | 0 | 1 | nt | nt
COc1ccc(OC)c(CN2CCN(Cc3ccc(F)cc3)CC2)c1 | 83* | 2 | 0 | 0 | 37* | 16 | AlphaScreen DR=>6.1
COc1ccc(OCCCN2CCN(c3ccccc3OC)CC2)cc1 | 81* | 8 | 0 | 1 | 53* | 39*
Cc1nc(N2CCN(C(=O)c3ccc(F)c(F)c3)CC2)[nH]c(=O)c1C | 9 | 2 | 0 | 1 | nt | nt
